Here are results for 40 molecules from PubChem BioAssay (NCATS).

Records with an inconclusive call do not appear. Calls of active or inactive are those of the source. The call rests on the fitted dose curve; in most records, active means well fitted cell-killing curve with a large enough effect; inconclusive means small, poorly fitted or top-dose-only effect, or effect the other way; inactive means no such curve, though single readings can be large or run the other way.
Potency means the concentration at half of the fitted maximal effect.

The nature of the experiment: Quantitative High-Throughput drug screen in 47 multiple myeloma cell lines against the NCATS MIPE library collection: Karpas620_DSMZ cell viability assay (AID 1918959). Further: nearly all actives have a fitted effect of over 30% in size. As to conditions: Karpas620 myeloma viability, CellTiter-Glo ATP luminescence, 48 h; series mostly up to 45.8 µM. An excerpt: PI: Beverly A. Mock Ph.D.
Laboratory of Cancer Biology and Genetics,
Center for Cancer Research, National Cancer Institute,
National Institute of Health, Bethesda, Maryland
Drug resistance and disease progression are common in multiple myeloma (MM) patients, underscoring the need for new therapeutic combinations. […] We hypothesized that effective combinations would reduce MYC expression and enhance p16 activity. […] These preclinical data identify potentially useful drug combinations for evaluation in drug-resistant MM and reveal potential mechanisms of combined drug sensitivity.
Described herein is the primary MIPE qHTS used to cherrypick compounds. Validated compounds were then further tested for potential synergistic activiy.
[1] Peat TJ, Gaikwad SM, Dubois W, Gyabaah-Kessie N, Zhang S, Gorjifard S, Phyo Z, Andres M, Hughitt VK, Simpson RM, Miller MA, Girvin AT, Taylor A, Williams D, D'Antonio N, Zhang Y, Rajagopalan A, Flietner E, Wilson K, Zhang X, Shinn P, Klumpp-Thomas C, McKnight C, Itkin Z, Chen L, Kazandijian D, Zhang J, Michalowski AM, Simmons JK, Keats J, Thomas CJ, Mock BA. Drug combinations identified by high-throughput screening promote cell cycle transition and upregulate Smad pathways in myeloma. Cancer Lett. 2023 Aug 1;568:216284. doi: 10.1016/j.canlet.2023.216284. Epub 2023 Jun 24. PMID: 37356470; PMCID: PMC10408729.
SEQUENCE No. (e.g., 1, 2, 3, etc.); […] (e.g., Cells, Incubation, Reagent, etc.); VALUE and DESCRIPTION.
1; Cells; 5 uL; white, solid bottom 1536-well Greiner assay plate.
2; Compounds; 23 nL; Kalypsis pin tool (Wako USA) equipped with a 1536-well pin head to transfer to the assay plates.
3; Incubation; 48 hours; 37C incubation.
4; Reagent;5uL; CellTiter Glo (Promega).
5; Detector; 425V; Luminescence; Viewlux PerkinElmer.
NOTES (numbers refer to Sequence numbers above)
1. The cell-based screening methods employed in this study were like those previously published. Briefly, the corresponding myeloma cell lines were screened in 1,536-well plates with 500 cells, 5-uL per well for inhibition of cell viability (assessed by measuring ATP levels with CellTiterGlo).
2. NCATS MIPE 4.0 library of approved and investigational drugs were added using the Kalypsis pin tool. Wells treated with DMSO only for 100% viability and media only wells for 0% viability were used as controls.
3. The assay plates were covered and incubated for 48 hours in a 37C, 5% CO2 incubator with controlled humidity.
4. After 48 hours, CellTilter-GloTM luminescent substrate mix (Promega) reagent was added to the assay plate and plates we incubated for 5 min at room temperature.
5. Signal was measured as median relative luminescence units on a ViewLux (PerkinElmer) multiplate reader.
[1] Heske CM, Davis MI, Baumgart JT, Wilson K, Gormally MV, Chen L, Zhang X, Ceribelli M, Duveau DY, Guha R, Ferrer M, Arnaldez FI, Ji J, Tran HL, Zhang Y, Mendoza A, Helman LJ, Thomas CJ. Matrix Screen Identifies Synergistic Combination of PARP Inhibitors and Nicotinamide Phosphoribosyltransferase (NAMPT) Inhibitors in Ewing Sarcoma. Clin Cancer Res. 2017 Dec 1;23(23):7301-7311. doi: 10.1158/1078-0432.CCR-17-1121. Epub 2017 Sep 12. PMID: 28899971; PMCID: PMC6636827.
For `NC(=O)[C@@H](CCC(F)(F)F)N(Cc1ccc(-c2ncon2)cc1F)S(=O)(=O)c1ccc(Cl)cc1`, the Potency entry is “inactive”.

For `CN(C)Cc1ccc(-c2nc3cccc4c3n2CCNC4=O)cc1`, the Potency is 23.5 µM (active).

On to `COc1ccc2cccc(CCNC(C)=O)c2c1`, for which the Potency entry was “inactive”.

Take `CC(C)(C)c1cc(C(=O)O)c(NC(=O)Nc2ccc3[nH]ncc3c2)s1`: the Potency entry was “inactive”.

With `N#Cc1ccc(NC(=O)Nc2ccccc2Br)c2n[nH]nc12`, the Potency was 13.2 µM (active).

For `CC(=O)O[C@]1(C(C)=O)CC[C@@H]2[C@@H]3C[C@H](C)C4=CC(=O)CC[C@]4(C)[C@H]3CC[C@@]21C`, the Potency entry was “inactive”.

Turning to `CON=C(C(=O)N[C@@H]1C(=O)N2C(C(=O)OCOC(=O)C(C)(C)C)=C(C=Cc3scnc3C)CS[C@H]12)c1csc(N)n1`, the Potency was 16.6 µM (active).

In the case of `CNC(=O)c1ccccc1Sc1ccc2c(C=Cc3ccccn3)n[nH]c2c1`, the Potency is 0.264 µM (active).

On to `CN(C)c1cc(NC(=O)CNC(C)(C)C)c(O)c2c1C[C@@H]1C[C@H]3[C@H](N(C)C)C(=O)C(C(N)=O)=C(O)[C@@]3(O)C(=O)C1=C2O`, for which the Potency result is “inactive”.

As for `COC(=O)C1=CO[C@@H](O)[C@@H]2C(CO)=CC[C@@H]12`, the Potency is 23.5 µM (active).

For `CC(C)(Cc1ccc2ccccc2c1)NC[C@@H](O)COc1cccc(Cl)c1C#N`, the Potency result was “inactive”.

With `C=C1C(=O)OC2C=C(C)CCC=C(C)CCC12` (stereo not given), the Potency was 14.8 µM (active).

`Oc1ccc(C2CCN(c3ccnc4ccccc34)CC2)cc1O`: the Potency was 16.6 µM (active).

On to `CC(C)(C)Cn1c(N)nc2ccc(-c3[nH]c(C(C)(C)C)nc3-c3ccc(F)cc3)nc21`, for which the Potency result is “inactive”.

Consider `CC=CC(=O)N(CC)c1ccccc1C`, for which the Potency result was “inactive”.

As for `COc1cc2ncnc(-n3nc(-c4ccccn4)nc3N)c2cc1OC`, the Potency is 0.418 µM (active).

Consider `CCOC1OC(=O)C[C@H]1NC(=O)[C@@H]1CCCN1C(=O)[C@@H](NC(=O)c1ccc(N)c(Cl)c1)C(C)(C)C` (stereo not given in full), for which the Potency is 4.69 µM (active).

On to `COc1cc(O)c2c(c1)C(=O)c1cc(C)cc(O)c1C2=O`, for which the Potency entry is “inactive”.

`Cn1cc(C=C2C(=O)Nc3cccnc32)c2ccccc21`: the Potency result is “inactive”.

Turning to `COc1ccc2cc(-c3nc(-c4ccc(S(C)=O)cc4)[nH]c3-c3ccncc3)ccc2c1` (stereo not given), the Potency is 18.7 µM (active).

Take `NS(=O)(=O)c1ccc(NC2=CC(=O)c3ccccc3C2=O)cc1`: the Potency is 1.66 µM (active).

For `NC(CO)(CO)CCc1ccc(Sc2cccc(OCc3ccccc3)c2)cc1Cl`, the Potency was 16.6 µM (active).

`CCCCCN(C)CCC(O)(P(=O)(O)O)P(=O)(O)O`: the Potency result was “inactive”.

`CC1(C)S[C@H]2[C@H](NC(=O)[C@@H](N)c3ccc(O)cc3)C(=O)N2[C@@H]1C(=O)O`: the Potency was 14.8 µM (active).

For the molecule `Cc1ccc(C(C)(O)c2nc3ccccc3s2)c(C)c1` (stereo not given), the Potency entry is “inactive”.

As to `CO[C@H]1C[C@@H]2CC[C@@H](C)[C@@](O)(O2)C(=O)C(=O)N2CCCC[C@@H]2C(=O)O[C@H]([C@@H](C)C[C@@H]2CC[C@H](O)[C@H](OC)C2)CC(=O)[C@H](C)C=C(C)[C@@H](O)[C@@H](OC)C(=O)[C@H](C)C[C@H](C)C=CC=CC=C1C`, the Potency is 16.6 µM (active).

`NC[C@@H]1O[C@@H](O[C@H]2[C@@H](O)[C@H](O[C@@H]3[C@@H](O)[C@@H](N)C[C@H](N)[C@H]3O[C@H]3O[C@H](CN)[C@@H](O)[C@@H](O)[C@H]3N)O[C@H]2CO)[C@H](N)[C@@H](O)[C@@H]1O`: the Potency entry was “inactive”.

With `COc1ccc(-c2coc3cc(O)ccc3c2=O)cc1`, the Potency result is “inactive”.

With `CCOC(CN1C(=O)[C@](CC(=O)Nc2ccc(C)cc2)(NC(=O)Nc2ccc(C)cc2)c2ccccc21)OCC`, the Potency was 16.6 µM (active).

For the molecule `Cc1ccccc1C(C(=O)NC1CCCCC1)N(C(=O)Cn1ccnc1C)c1cccc(F)c1` (stereo not given), the Potency result was “inactive”.

Regarding `CC(C)(C(=O)NCC(F)(F)C(F)(F)F)C(=O)N[C@@H]1C(=O)Nc2ccccc2-c2ccccc21`, the Potency is 2.35 µM (active).

In the case of `CC(=O)N(C)C1(c2ccccc2)CCN(CCC[C@]2(c3ccc(Cl)c(Cl)c3)CCCN(C(=O)c3ccccc3)C2)CC1`, the Potency was 16.6 µM (active).

Consider `C[C@]12CC[C@@H]3c4ccc(O)cc4CC[C@H]3[C@H]1C[C@@H](O)[C@H]2O`, for which the Potency was 18.7 µM (active).

Turning to `CCCCCNC(=O)N1CCC(CN(Cc2ccc(Cl)cc2)Cc2ccc([N+](=O)[O-])s2)C1` (stereo not given), the Potency is 18.7 µM (active).

Turning to `COc1ccc2c(Oc3ccc(NC(=O)c4c(C)n(CC(C)(C)O)n(-c5ccccc5)c4=O)cc3F)ccnc2c1`, the Potency was 23.5 µM (active).

Take `C[C@]12CCC3c4ccc(O)cc4CCC3C1CCC2=O` (stereo not given in full): the Potency entry was “inactive”.

As for `O=C1NC(=O)C(=Cc2ccc(-c3ccc(F)cc3)o2)S1`, the Potency entry was “inactive”.

For `COCCOc1nc(-c2ccc(Cl)c(Cl)c2)n(-c2ccc(NC(=O)CCl)cc2)n1`, the Potency was 16.6 µM (active).

For `O=C(O)c1c(Cl)c(Cl)c(Cl)c(Cl)c1-c1c2cc(I)c(=O)c(I)c-2oc2c(I)c(O)c(I)cc12`, the Potency is 14.8 µM (active).

Consider `CS(=O)(=O)N(Cc1ccco1)CC(O)Cn1c2ccccc2c2ccccc21` (stereo not given), for which the Potency entry is “inactive”.
